Drawing on PubChem BioAssay (NCI), this text covers growth for 40 compounds.

About 83,000 compounds went through this panel and 20% of them were active in at least one assay; those are over-represented in the sample as a whole.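 Plates (96-well) were seeded with cells, treated with compound at one concentration, and incubated for 48 hours before percent growth was determined.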 Values without a mark were called inactive. Active and inactive are the calls of the source. The calls were made as follows: active = growth percent below 10; inactive = the rest.

The test system of this experiment is MDA-MB-468 breast. Kind of experiment: NCI-60 one-dose screen, 48 h (100 = growth as untreated, 0 = no growth, -100 = all killed). As to conditions: 10 µM unless noted.
Consider `COc1ccc(CNc2ccc3nc(NC(=O)CN4CCCCCC4)sc3c2)cc1`, for which the growth is 46.8%. For `CCCCCCCCCCCCCCCCCC1=NC(C)(C)CN1CCO`, the growth was -69% (active). For `COc1ccc(-c2cc(-c3cc(-c4ccc(OC)cc4)nc(N)n3)nc(N)n2)cc1`, the growth was 104%. In the case of `COc1ccc(/C=C/c2nc3ccccc3c(=O)n2-c2ccc(C#Cc3ccc(C(C)(C)C)cc3)cc2C)c(OC)c1` it was 97.9%; in that of `C#CCn1cc(C=C2C(=O)NC(=O)NC2=O)c2cc(Cl)ccc21`, 41.9%. In the case of `FC(F)(F)Oc1cccc(-c2cnc3ccc(-c4ccncc4)nn23)c1` it was -10.5% (active); in that of `COc1ccc(/C=C2\SC(=Nc3ccccc3)NC2=O)cc1`, -84.8% (active); in that of `CCC(c1ccc(OC)cc1)C(CC)c1ccc(O)c(CN2CCCC2)c1` (stereo not given), -45% (active). In the case of `O=S(=O)(c1ccccc1)n1cc2c(c1)-c1nc(Nc3ncccn3)sc1CC2` it was 46.3%; in that of `COc1cc(/C=C2\CN(S(=O)(=O)c3ccccc3)C/C(=C\c3cc(CN4CCCC4)c(O)c(OC)c3)C2=O)cc(CN2CCCC2)c1O`, -32.1% (active); in that of `Clc1cccc(Nc2ncnc3ccc(-c4cnc5[nH]ccc5c4)cc23)c1`, -16.9% (active).

Turning to `NC(=S)N/N=C\c1nccc2c(C(F)(F)C(F)(F)C(F)(F)F)cccc12`, the growth is -69.7% (active). `COc1ccc(OC)c(/C=C/c2nnc(Nc3ccccc3)o2)c1`: the growth is 103%. In the case of `COc1ccccc1CNc1nc(N)nc2[nH]c3ccc(O)cc3c12`, the growth was 45.2%. Consider `CS(=O)c1nccc(-c2c(-c3ccc(F)c(OCCc4ccccc4)c3)nc3sccn23)n1` (stereo not given), for which the growth is -39.4% (active). On to `CN1CCN(Cc2ccc(NC(=O)c3cncc(C#Cc4cnc5ccc(OCC(C)(C)O)nn45)c3)cc2C(F)(F)F)CC1`, for which the growth was -40.2% (active). With `C=C1C(=O)O[C@H]2[C@H]1CC/C(COC(=O)NCc1ccc(Cn3c(=O)sn(CCI)c3=O)cc1)=C\CC[C@@]1(C)O[C@@H]21`, the growth is -37.1% (active). Regarding `COc1cc(C2C3=C(COC3=O)Nc3c2ccc2c3CCCC2)cc2c1OCO2` (stereo not given), the growth is -6.39% (active). As to `CCOC(=O)Nc1ccc2c(ccn2C(=O)c2cccc(F)c2)c1`, the growth was 34.5%. In the case of `O=C1c2c(Cl)c(Cl)c(Cl)c(Cl)c2C(=O)C2(Cl)CC=CCC12Cl` (stereo not given) it was -77.2% (active); in that of `Cn1ccnc1C(=O)/C=C/c1ccc(C(=O)Nc2ccccc2O)cc1`, -3.85% (active); in that of `CNc1nc2ncn(C)c2c(=O)[nH]1`, 101%. In the case of `O=c1cc(-c2ccccc2)[nH]c2c1CCCC2` it was 39.9%; in that of `N=C(N)c1ccc(-c2ccc(-c3cccs3)s2)nc1`, -51% (active); in that of `CC(=O)[C@@H]1CC[C@]2(C(=O)n3ccnc3)CC[C@]3(C)[C@H](CC[C@@H]4[C@@]5(C)Cc6c([nH]c7ccccc67)C(C)(C)[C@@H]5CC[C@]43C)[C@@H]12`, 90.8%. For the compound `COc1cc(C2C3=C(COC3=O)N(CCO)c3cc4c(cc32)OCCO4)cc(OC)c1O` (stereo not given), the growth was -24.4% (active). In the case of `N#Cc1c(-c2cccc(Cl)c2)cc(-c2cccc(F)c2)[nH]c1=O` it was 87.1%; in that of `CCCCNNC(=O)c1ccc(Br)cc1`, 60.1%. For `CCO/C=C1\SC(=S)N(c2cccc(O)c2)C1=O`, the growth was 87.6%. For the compound `COc1ccc2nc(-c3c(-c4ccccc4)nc4ncccn34)[nH]c2c1`, the growth was 89.4%.

As to `CC1OC(O[C@H]2/C=C/C=C/C=C/C=C/C=C/C=C/C=C/[C@H](C)[C@@H](O)[C@@H](C)[C@H](C)OC(=O)CC(O)CC(O)CCC(O)C(O)CC(O)C[C@]3(O)C[C@H](O)C(C(=O)O)C(C2)O3)C(O)[C@H](N)C1O` (stereo not given in full), the growth was 83.3%. In the case of `COc1ccc(OC2=CC(=O)c3ccc(C)nc3C2=O)cc1` it was 86.2%; in that of `CC(=O)Nc1nc2c(c(N)c1C#N)C(c1cccc(Cl)c1)C1=C(CCCC1=O)N2c1sc2c(c1C#N)CCCC2` (stereo not given), 47.7%; in that of `COc1ccc(-c2nn(-c3cccc(NC(=O)Nc4ccc(Cl)c(C(F)(F)F)c4)c3)cc2-c2ccncc2)cc1Cl`, 23.1%.

For `CCCCCCCCCC(=O)Oc1ccc(/C(=C(/C)Cc2cccc(OC)c2)c2ccc(OCCN(C)C)cc2)cc1`, the growth was 103%. For `COc1ccc(NC(=S)/N=c2\oc3c(OC)cccc3cc2-c2cc3ccccc3[nH]2)cc1`, the growth is 82.1%. For `COc1cc(C(=O)N2CCN(c3cc4c(cc3F)c(=O)c(C(=O)NO)cn4C3CC3)CC2)cc(OC)c1OC`, the growth was 95.8%.

Regarding `C#CCOc1ccc2ncnc(Nc3cccc(NC(=O)C=C)c3)c2c1`, the growth was 41.6%.

For the compound `C/C=C/C(=O)OCCCCCCCCCCCC`, the growth was 96.9%. Turning to `CS(=O)(=O)c1ccc(-c2nn(-c3ccccc3)cc2/C=N/NC(=O)c2nc(N)n[nH]2)cc1`, the growth was 98.2%.
